{"source": "paper PMC7819943", "about": "“Rice protein-binding microarrays: a tool to detect cis-acting elements near promoter regions in rice”", "note": "Over roughly 35,000 sequences, “fluorescence intensity (a.u.)” has its median near 10,000; the highest 2% begin near 52,000. Many of the other results were omitted from the sample, so the highest values are more common in it than they were."}
{"biological_target": "T1, OsWOX13 (Oryza sativa, UniProt Q5QMM3 1-267)", "T1 sequence": "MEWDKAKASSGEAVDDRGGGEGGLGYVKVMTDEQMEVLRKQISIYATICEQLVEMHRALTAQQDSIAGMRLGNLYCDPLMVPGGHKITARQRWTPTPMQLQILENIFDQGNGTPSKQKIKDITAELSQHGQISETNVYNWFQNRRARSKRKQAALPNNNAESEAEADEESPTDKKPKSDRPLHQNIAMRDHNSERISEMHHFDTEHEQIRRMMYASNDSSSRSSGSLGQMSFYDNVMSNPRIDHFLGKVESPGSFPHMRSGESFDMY", "experiment": "protein-binding microarray (RPBM); PBS, 2% BSA, 51.3 ng/ul salmon testes DNA, 50 uM zinc acetate, 200 nM TF, 25 C, 1 h; high values mean tight binding", "conditions": "protein: recombinant; tags: N-terminal polyhistidine and DsRed monomer fusion (pET32a); label: CyDye5-dUTP incorporated in the synthesized complementary strand; 3' TTTTT single-stranded linker to array surface; dsDNA, one strand shown", "in_short": "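Binding signal here means per-feature fluorescence intensity in arbitrary units. The values were read on an Axon 4000B scanner after a custom Agilent array, double-stranded by primer extension with Cy5-dUTP, was incubated with 200 nM protein at 25 °C for 1 h in PBS with 2% BSA, salmon testes DNA and 50 µM zinc acetate, then washed. The proteins were transcription factors with an N-terminal polyhistidine tag and DsRed, expressed in E. coli BL21-CodonPlus and purified on Ni–NTA.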"}
{"sequence": "GATGGACCAATTTGATTGTTGTTGGATTCTACGATGCATGCGGAGTCACCTAGTGCAG", "binding signal": "9950 fluorescence intensity (a.u.)"}
{"sequence": "GCTTAAATTAATATACCTGAACCGGCGAGCATTTAAATTTCGGAGTCACCTAGTGCAG", "binding signal": "5370 fluorescence intensity (a.u.)"}
{"sequence": "AGTACAAATGACGGATTAATTAGGCTTAATAAATTCGTCTCGGAGTCACCTAGTGCAG", "binding signal": "19200 fluorescence intensity (a.u.)"}
{"sequence": "CGGATTAATTAGGCTTAATAAATTCATCTCGCAGTTTCCTCGGAGTCACCTAGTGCAG", "binding signal": "50800 fluorescence intensity (a.u.)"}
{"sequence": "ACTAATGACGGATTAATTAGGCTTAATAAATTCGTCTCGCCGGAGTCACCTAGTGCAG", "binding signal": "51500 fluorescence intensity (a.u.)"}
{"sequence": "TGGCTTAATTTAATCCCCTCCATTCCGGATGCCTCTCCCTCGGAGTCACCTAGTGCAG", "binding signal": "20200 fluorescence intensity (a.u.)"}
{"sequence": "TTGATTGATTTGTTTGCACTCCATGAAATAAGTGAGGGCTCGGAGTCACCTAGTGCAG", "binding signal": "65200 fluorescence intensity (a.u.)"}
{"sequence": "ATGATTTGTTGTTGAGTTCGGTTTGAAATCAATATAAGTACGGAGTCACCTAGTGCAG", "binding signal": "14700 fluorescence intensity (a.u.)"}
{"sequence": "CTAATGACGAGATTAATTAGGCTTAATAAATTCGTCTCGCCGGAGTCACCTAGTGCAG", "binding signal": "54800 fluorescence intensity (a.u.)"}
{"sequence": "TCGCTTAATTAATTTGGATTTGGATGCGGATCCCTCGCCTCGGAGTCACCTAGTGCAG", "binding signal": "56000 fluorescence intensity (a.u.)"}
{"sequence": "GGATTAATTAGGCTTAATAAATTCATCTCGCAGTTTTCTGCGGAGTCACCTAGTGCAG", "binding signal": "26200 fluorescence intensity (a.u.)"}
{"sequence": "TTGATACTCTGATGATTGTAAAGTAAATTGTTTGAAATTTCGGAGTCACCTAGTGCAG", "binding signal": "9650 fluorescence intensity (a.u.)"}
{"sequence": "AATGACTGATTAATTAGGCTTAATAAATTCATCTCGCAGTCGGAGTCACCTAGTGCAG", "binding signal": "59600 fluorescence intensity (a.u.)"}
{"sequence": "ACGGATTAATTAGGCTTAATAAATTTGCCTCGCGGTTTCTCGGAGTCACCTAGTGCAG", "binding signal": "39200 fluorescence intensity (a.u.)"}
{"sequence": "CTGATTGGCCATGAGTCCAGAGATAGCATTGAACACAGGACGGAGTCACCTAGTGCAG", "binding signal": "32400 fluorescence intensity (a.u.)"}
{"sequence": "GGGAGTAATTGAATATGCCTTTTGGGCTGCCATCTGCCCACGGAGTCACCTAGTGCAG", "binding signal": "26800 fluorescence intensity (a.u.)"}
{"sequence": "TTTGATTTGATTCGTGTGCTCCCCGCCGCCTTCGATCCCTCGGAGTCACCTAGTGCAG", "binding signal": "43600 fluorescence intensity (a.u.)"}
{"sequence": "CTTAATTGCGCGCGAATGGAGTAATACTAGTACTAGTATACGGAGTCACCTAGTGCAG", "binding signal": "15100 fluorescence intensity (a.u.)"}
{"sequence": "GACTAAATTTTAATCCCTATCACATCGGATATTTGACACTCGGAGTCACCTAGTGCAG", "binding signal": "7230 fluorescence intensity (a.u.)"}
{"sequence": "AGGCCCAATTACTGATCGAAATTTCGATGATTTCGATCGACGGAGTCACCTAGTGCAG", "binding signal": "18500 fluorescence intensity (a.u.)"}
{"sequence": "CCAATTGGAATGCATTGTCTATTTGTTGTCTAGATCTCTCCGGAGTCACCTAGTGCAG", "binding signal": "3760 fluorescence intensity (a.u.)"}
{"sequence": "AATCTCCTAATTATGTATTGCCCAAATCCATTTATTTTCCCGGAGTCACCTAGTGCAG", "binding signal": "7170 fluorescence intensity (a.u.)"}
{"sequence": "ACATAACATATGAGATTGAAATTTCTTGAACCATACATTACGGAGTCACCTAGTGCAG", "binding signal": "9950 fluorescence intensity (a.u.)"}
{"sequence": "CTCACATGTTAATTACCATCAATGTATTTTACTCTTTTAACGGAGTCACCTAGTGCAG", "binding signal": "16700 fluorescence intensity (a.u.)"}
{"sequence": "TTTATACGAAAATCAATAATTATAGCAGATATCCACAAGGCGGAGTCACCTAGTGCAG", "binding signal": "5700 fluorescence intensity (a.u.)"}
{"sequence": "ACCTTTTCCGCGTGTTGTGTCTGTTTGTTGAAGATGAATTCGGAGTCACCTAGTGCAG", "binding signal": "3280 fluorescence intensity (a.u.)"}
{"sequence": "AATGCTAATGACAGATTAATTAGGCTTAATAAATTTGTCTCGGAGTCACCTAGTGCAG", "binding signal": "29500 fluorescence intensity (a.u.)"}
{"sequence": "TGCTAATGACTGATTAATTAGGCTTAATAAATTCGTCTTGCGGAGTCACCTAGTGCAG", "binding signal": "35300 fluorescence intensity (a.u.)"}
{"sequence": "TGCTAATGACTGATTAATTAGGCTTAATAAATTTGTCTCGCGGAGTCACCTAGTGCAG", "binding signal": "64800 fluorescence intensity (a.u.)"}
{"sequence": "TATAATAATTAAAACTCAATCAATCATACGTTAATAGCACCGGAGTCACCTAGTGCAG", "binding signal": "20000 fluorescence intensity (a.u.)"}
{"sequence": "ATGATGATTGTTAGTGGATGATGATGTGTCATCTTGTTAACGGAGTCACCTAGTGCAG", "binding signal": "38400 fluorescence intensity (a.u.)"}
{"sequence": "CACGGATTATTTTGAGCAATTACCGCTCTAATCCGGGGCGCGGAGTCACCTAGTGCAG", "binding signal": "3600 fluorescence intensity (a.u.)"}
{"sequence": "ACACATAATGTAATCTATTTTGATATAACCAAAAGCTGTTCGGAGTCACCTAGTGCAG", "binding signal": "7540 fluorescence intensity (a.u.)"}
{"sequence": "TGGTCCTTTACATTGCAATTAATTTGTTTGGAATTTATTACGGAGTCACCTAGTGCAG", "binding signal": "8240 fluorescence intensity (a.u.)"}
{"sequence": "GATTATAATTTGTAAGATAATTGACCATGGAGAAGATTCACGGAGTCACCTAGTGCAG", "binding signal": "16300 fluorescence intensity (a.u.)"}
{"sequence": "GATAATTGACAAGATTGAACCATATGTGATGTATTATTTCCGGAGTCACCTAGTGCAG", "binding signal": "53200 fluorescence intensity (a.u.)"}
{"sequence": "AATTATTGATTTGATGAAACTAATTTAGTATTATAAAGAGCGGAGTCACCTAGTGCAG", "binding signal": "51000 fluorescence intensity (a.u.)"}
{"sequence": "TATAATTGATTATTGTGACCTCATGATAGAGACAAGACCACGGAGTCACCTAGTGCAG", "binding signal": "53500 fluorescence intensity (a.u.)"}
{"sequence": "CAGTATATAAATAATTTGAATTAGATGAGATATATCCTAGCGGAGTCACCTAGTGCAG", "binding signal": "8160 fluorescence intensity (a.u.)"}
{"sequence": "GGATGTCATGATAATTGACTTATGACAATGTGATTATTTCCGGAGTCACCTAGTGCAG", "binding signal": "19700 fluorescence intensity (a.u.)"}
{"sequence": "AGATAATTTGTGATTGATGTCATAGTAGTAGAGAAAACCACGGAGTCACCTAGTGCAG", "binding signal": "46800 fluorescence intensity (a.u.)"}
{"sequence": "ATATATATTGATTATATGTTTATTTTGTATGAAGATGTTCCGGAGTCACCTAGTGCAG", "binding signal": "34900 fluorescence intensity (a.u.)"}
{"sequence": "GTATAATTGACAGATGAATTTCACGCAAGAGTATATTGAGCGGAGTCACCTAGTGCAG", "binding signal": "55900 fluorescence intensity (a.u.)"}
{"sequence": "ATCTCAATCAGCAACACAAATGACCCTGACCCACGATCCACGGAGTCACCTAGTGCAG", "binding signal": "20900 fluorescence intensity (a.u.)"}
{"sequence": "GCCGTTAGTTAATTATTATCCGGTAAAGAAGATTAGTAGTCGGAGTCACCTAGTGCAG", "binding signal": "12200 fluorescence intensity (a.u.)"}
